Assay results from PubChem BioAssay (NCATS).
Inconclusive results are not listed. Calls of active or inactive are those of the source. Calls follow the shape of the dose curve; as a rule, active = well fitted cell-killing curve with a large enough effect; inconclusive = small, poorly fitted or top-dose-only effect, or effect the other way; inactive = no such curve, though single readings can be large or run the other way.

Experiment: Quantitative High-Throughput drug screen in 47 multiple myeloma cell lines against the NCATS MIPE library collection: VP6_DJ cell viability assay (AID 1919867); also: nearly all actives have a fitted effect of over 40% in size
Conditions: ATP luminescence, 48 h; series mostly up to 45.8 µM
Method in brief: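 qHTS format: cells plated (500/well), pin-dosed with MIPE 4.0 compounds, kept 48 h at 37 °C. Readout was CellTiter-Glo luminescence, median RLU.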
Potency is read from the fitted curve at half-maximal effect.

| Structure (SMILES) | Potency |
| --- | --- |
| CCC(C(=O)O)C1CCC(C)C(C(C)C(O)C(C)C(=O)C(CC)C2OC3(C=CC(O)[C@@]4(CC[C@](C)(C5CC[C@@](O)(CC)C(C)O5)O4)O3)C(C)CC2C)O1 (stereo partly specified) | 2090 nM (active) |
| CC(=O)[C@]1(O)Cc2c(O)c3c(c(O)c2[C@@H](O[C@H]2C[C@H](N)[C@@H](O)[C@H](C)O2)C1)C(=O)c1ccccc1C3=O | 418 nM (active) |
| COc1cc(C=CC(=O)CC(=O)C=Cc2ccc(O)c(OC)c2)ccc1O | 9590 nM (active) |
| CN(CC(=O)N(Cc1ccc(C2CCCCC2)cc1)c1ccc(C(=O)O)c(O)c1)S(=O)(=O)c1c(F)c(F)c(F)c(F)c1F | 8330 nM (active) |
| CC(C)(C)[C@H](NC(=O)c1ccc(N)c(Cl)c1)C(=O)N1CCC[C@@H]1C(=O)N[C@H](C#N)CC(=O)O | 834 nM (active) |
| Cn1cnc(=N)c2[nH]cnc21 | 66.2 nM (active) |
| COc1ccc2c(c1OC)C(=O)OC2[C@H]1c2c(cc3c(c2OC)OCO3)CCN1C (stereo partly specified) | 74.3 nM (active) |
| COc1ccc(S(=O)(=O)Nc2cccnc2Nc2ccc(O)cc2)cc1 | 187 nM (active) |
| C=C(C)[C@@H]1CC[C@]2(C(=O)O)CC[C@]3(C)[C@H](CC[C@@H]4[C@@]5(C)CC[C@H](O)C(C)(C)[C@@H]5CC[C@]43C)[C@@H]12 | 7430 nM (active) |
| CC(=O)SCC(Cc1ccccc1)C(=O)NCC(=O)OCc1ccccc1 (stereo unspecified) | 5900 nM (active) |
| CCOc1cc2ncc(C#N)c(Nc3ccc(OCc4ccccn4)c(Cl)c3)c2cc1NC(=O)C=CCN(C)C | 1180 nM (active) |
